# From PubChem BioAssay
# GLP1R inv ag: qHTS of GLP-1 Receptor Inverse Agonists (Inhibition Mode); Glucagon-like peptide 1 receptor (Homo sapiens), P43220; HEK293 GLP-1R CRE-luciferase, luminescence, 24 h; GLP-1R form is constitutively active; Potency, µM (highest dose often 38.3 µM), inactives show top-dose activity change, negative = inhibition, usual class: inhibitors; actives 1.6% (n = 410,000); also: % is scaled to controls: 0 for no effect and ±100 for the full control effect; nearly all actives have a fitted effect of over 55% in size
#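 Inverse agonism was detected as reduced cAMP-driven luciferase luminescence after 24 h compound treatment. The cells were HEK293 clones expressing constitutively active human GLP-1R with the reporter. Reporter-only and GPR119 cell lines served as counterscreen controls.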
# ClpP mod: qHTS Assay for Activators of ClpP | purified B. subtilis ClpP, FRET peptide cleavage, 20 min | Potency, µM (doses to about 57.5 µM), inactives show at the top dose activity change, negative = active | actives 1.9% (n = 340,000) | AID 651965, 2013; active = well fitted falling curve with a large enough effect; inconclusive = small, poorly fitted or top-dose-only effect; inactive = no such curve, though single readings can be large or run the other way; also: the source files actives as falling curves though it sought activators and does not explain the sign; nearly all actives have a fitted effect of over 65% in size
#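 Purified B. subtilis ClpP, 10 microg/mL final in Tris/HCl pH8 with KCl, BSA, glycerol and Tween-20, cleaved an Abz/nitrotyrosine-quenched decapeptide. Fluorescence (ex 320, em 430) was read at 0 and 20 min at room temperature. Delta was normalized to 5.8 microM ADEP and DMSO/no-enzyme controls.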
# HEK293 tox: qHTS of GLP-1 Receptor Inverse Agonists: Cytotox Screen | HEK293 cAMP-luciferase reporter cells, luminescence, 24 h | Potency, µM (highest dose often 38.3 µM), without a hit: top-dose activity change, negative = inhibition, most hits filed as inhibitors | actives 0.13% (n = 410,000) | AID 624418, 2012;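 also: loss of luciferase light is scored as toxicity; % is scaled to controls: 0 for no effect and ±100 for the full control effect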
#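 Seeding density was 200 cells/uL; after overnight-length (12 h) culture, 23 nL compounds went on for 24 h at 37 °C. Readout used a luciferase detection reagent, luminescence taken after 12 min at room temperature.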
# GLP1R ag: qHTS of GLP-1 Receptor Agonists; HEK293 GLP-1R CRE-luciferase, luminescence, 4-6 h; cells express a hypersensitive GLP-1R form; Glucagon-like peptide 1 receptor (Homo sapiens), P43220; AID 624172, 2012; actives 0.007% (n = 380,000); Potency, µM (doses to about 45.6 µM), for the others: top-dose activation, usual class: activators; also: % of control where 0% means no effect
# The depositor's hits bear a star; ? = inconclusive; . = not tested or not shown. Hits are enriched below; roughly 3.2% of the tested compounds scored in any of these assays. Unless noted, calls follow the shape of the dose curve; as a rule, active = well fitted curve in the direction sought with a large enough effect; inconclusive = small, poorly fitted or top-dose-only effect, or another doubt; inactive = no such curve, though single readings can be large; an effect the other way counts as inactive or inconclusive. Potency is read from the fitted curve at half-maximal effect.
SMILES,GLP1R inv ag,ClpP mod,HEK293 tox,GLP1R ag
O=C(CN1CCCCC1)Nc1ccc(NC(=O)c2ccc(Cl)cc2)cc1Cl,-25.1%,14.1µM*,9.2%,2.6%
CC1CCN(CC(=O)Nc2nc(-c3ccccc3)cs2)CC1,5.62µM*,.,-9.5%,-8.3%
CC(c1ccccc1C(O)c1ccccc1)N(C)C (centres undefined),-10.1%,1.5%,-25.7%,-1.1%
CCCCN(CCCC)c1ncnc2c1cnn2-c1cccc(C)c1,?,-17.6%,26.9%,.
COc1cccc(-c2nnc3n2N=C(c2cc(OC)ccc2OC)CS3)c1,0.0%,1.8%,-2.7%,18.8%
CCc1ccc2oc(-c3ccc(OC)cc3)cc(=Nc3c(C)n(C)n(-c4ccccc4)c3=O)c2c1,10µM*,3.8%,-11.2%,-3.9%
Cc1ccc(-c2noc(CNC(=O)c3ccc(C)c(Cl)c3)n2)cc1,?,-1.3%,-8.8%,.
CCOC(=O)C1(CCCc2ccccc2)CCN(Cc2ccn[nH]2)CC1,4.47µM*,.,14.0%,12.5%
CCOC(=O)c1c(-c2ccccc2)oc2ccc(OCC(O)CNCCN(C)C)cc12 (centres undefined),5.01µM*,35.5µM*,?,11.9%
CC1(C)CN(c2ccccc2)N(C(=O)c2ccc(C#N)cc2)C1=O,3.16µM*,1.1%,-17.9%,-3.0%
COc1cccc(NC(=O)C(=O)NCCc2csc3nc(-c4ccccc4C)nn23)c1,8.2%,1.0%,-8.7%,.
CCn1nc(C)c(/C=N/NC(=O)c2ccoc2C)c1C,-19.7%,15.8µM*,22.0%,-16.0%
COC(=O)c1ccc(/C=C2\SC(=S)N(CCCC(=O)NCCCN3CCOCC3)C2=O)cc1,-15.7%,.,8.91µM*,-5.3%
CC1Cc2ccccc2N1S(=O)(=O)c1nnc(NC(=O)c2ccccc2Br)s1 (centres undefined),10µM*,-0.2%,-4.2%,.
CC1CC(C)CN(C(=O)CNC(=O)c2sc3ccccc3c2Cl)C1 (centres undefined),3.16µM*,-6.1%,5.2%,-8.8%
Cc1c(Cl)cccc1NC(=O)C(C)n1nnc2sc3c(c2c1=O)CCCC3 (centres undefined),-0.8%,0.4%,12.9%,.
Cc1ccc(NC(=O)c2cc3c(s2)CCCC3)cc1S(=O)(=O)Nc1ccccc1Cl,?,25.1µM*,-8.0%,-3.7%
COC(=O)c1ccc(C(=O)OC)c(NC(=O)COC(=O)C2CCCCC2)c1,3.0%,?,10.9%,-1.1%
CCOC(=O)c1ccccc1NC(=O)COC(=O)CSCC(=O)Nc1cc(C)on1,7.8%,-0.2%,1.8%,-0.1%
CC(=O)c1ccc(NC(=O)c2cc3sccc3n2Cc2ccc(Cl)cc2)cc1,-24.1%,?,0.3%,-0.9%
CCSc1nnc(NC(=O)c2ccc3ccccc3n2)s1,5.01µM*,7.2%,?,-19.4%
CCOC(=O)c1ccccc1N=N/C(C(C)=O)=C(/C)O,0.7%,28.2µM*,-5.1%,2.1%
COc1ccc2oc(C(=O)OCC(=O)Nc3ccc(NC(C)=O)cc3)c(C)c2c1,3.2%,25.1µM*,-1.9%,-9.1%
CCCCNC(=O)C1CCN(c2nc(C)cc(C)n2)CC1,11.5%,4.0%,-9.8%,-3.1%
CCCN(CCC)CCNC(=O)C1CCCN(S(=O)(=O)c2cccc3nsnc23)C1 (centres undefined),9.1%,0.2%,-4.4%,1.2%
SMILES,GLP1R inv ag,ClpP mod,HEK293 tox,GLP1R ag
Cc1ccc2nc(SCC3CCCCO3)[nH]c2c1 (centres undefined),3.55µM*,.,7.1%,2.1%
CCOc1ccc(CCNC(=O)CSc2nnnn2-c2ccccc2Cl)cc1OCC,1.3%,0.2%,3.4%,-8.7%
COc1ccc(S(=O)(=O)N2CCCCCC2)cc1N(C)S(=O)(=O)c1ccc(Cl)cc1,10µM*,0.8%,-12.6%,6.5%
COc1ccc(C2NC(c3ccc(OC)cc3)C(C)C(=O)C2C)cc1 (centres undefined),?,.,23.1%,14.0%
CC(=O)N1CCc2c(sc3c2c(=O)n(-c2ccc(C)cc2)c(=O)n3Cc2c(F)cccc2Cl)C1,-4.4%,-9.7%,-8.3%,.
CCC(=O)Nc1nc(-c2ccc3c(c2)OCCO3)cs1,-25.3%,2.7%,-3.0%,-2.2%
COc1ccc(-c2noc(-c3ccc(Cl)cc3[N+](=O)[O-])n2)cc1OC,67.0%,28.2µM*,10.7%,14.8%
CC1(c2ccc(OC(F)F)cc2)NC(=O)N(CC(=O)Nc2ccccc2)C1=O (centres undefined),-1.9%,.,14.7%,13.8%
O=[N+]([O-])c1ccc2c(c1)C=C/C2=C/c1ccccc1,.,3.0%,.,.
CCOC(=O)c1sc(C)c2c1NC(C)(c1ccccc1)NC2=O (centres undefined),-7.5%,31.6µM*,60.3%,12.4%
CCc1ccccc1NC(=O)C(=O)NCCc1sc(-c2cccc(C)c2)nc1C,-21.1%,107.7%,-19.1%,-6.1%
Cc1c(CNC2CCCCC2)c(C(=O)O)c(C)n1Cc1ccc(F)cc1,0.0%,-0.1%,11.0%,.
C=CCn1c(SCC(=O)Nc2ccc(-c3nc4ccc(C)cc4s3)cc2)nnc1-c1ccccc1,?,15.8µM*,0.2%,-25.2%
CN(C)c1oc(-c2ccc(OCc3ccc(Cl)cc3)cc2)nc1C#N,0.0%,15.8µM*,-7.6%,8.8%
CC1(C)CC2CC(C)(CN2C(=O)c2cc(-c3ccccc3)on2)C1 (centres undefined),2.82µM*,.,-2.7%,12.3%
COc1cc(NC(=O)Cn2nc(C(F)(F)F)c3c2CCC3)cc(OC)c1OC,-27.1%,-2.7%,2.5%,0.1%
Cc1ccc(-n2[nH]c(=O)c(-c3ccccn3)c2C)cc1,1µM*,.,?,-3.9%
CCOC(=O)c1ccc(Nc2nc(-c3cccnc3)nc3ccccc23)cc1,8.91µM*,28.2µM*,-8.5%,4.4%
CCC(O)(C(=O)Nc1ccccc1C(F)(F)F)c1ccccc1OC (centres undefined),-23.8%,-1.1%,0.8%,-1.3%
O=C(NC(NC(=S)Nc1ccc(Cl)c(Cl)c1)C(Cl)(Cl)Cl)c1ccco1 (centres undefined),3.55µM*,3.7%,?,-37.2%
Cc1cccc2cc(CN(C(=O)c3cccc(Cl)c3)c3ccccc3)c(=O)[nH]c12,5.6%,-0.3%,-7.8%,.
CCOc1ccc(C2c3[nH]c4ccccc4c3CCN2C(=O)CCC2CCCC2)cc1 (centres undefined),1.26µM*,-2.9%,0.7%,.
CCOc1cc2c(C#N)c(N3CCNCC3)nc(N)c2c(N)n1,94.6%,35.5µM*,8.7%,2.4%
